# Compound activity: PubChem BioAssay, several laboratories
# Most compounds without a hit are left out; they make up all but 0.76% or so of the library.
# C1s block: human complement C1s inhibition; purified C1s, fluorogenic AMC substrate, pooled mixtures; mean inhibition % of two 10-compound mixtures (hits give high values), % at 5 µM (by protocol); 62,000 tested, 0.16% active; AID 538;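 active means inhibition above 20% in each of the two 10-compound mixture wells holding the compound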;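 further: 0% = enzyme wells lacking compound mixture and 100% = no-enzyme blank wells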
# Target sequence (P09871 16-437 limits assumed): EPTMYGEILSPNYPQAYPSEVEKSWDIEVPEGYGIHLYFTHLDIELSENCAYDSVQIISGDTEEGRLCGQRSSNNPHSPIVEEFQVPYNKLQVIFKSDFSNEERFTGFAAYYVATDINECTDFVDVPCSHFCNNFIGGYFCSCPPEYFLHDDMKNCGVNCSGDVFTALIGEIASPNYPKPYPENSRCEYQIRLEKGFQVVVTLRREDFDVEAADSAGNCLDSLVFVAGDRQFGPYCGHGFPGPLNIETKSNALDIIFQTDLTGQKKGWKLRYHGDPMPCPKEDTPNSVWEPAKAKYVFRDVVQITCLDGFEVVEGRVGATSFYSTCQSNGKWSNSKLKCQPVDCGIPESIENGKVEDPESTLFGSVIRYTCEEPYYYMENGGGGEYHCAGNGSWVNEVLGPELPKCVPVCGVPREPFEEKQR
# Target sequence (P09871 438-688 limits assumed): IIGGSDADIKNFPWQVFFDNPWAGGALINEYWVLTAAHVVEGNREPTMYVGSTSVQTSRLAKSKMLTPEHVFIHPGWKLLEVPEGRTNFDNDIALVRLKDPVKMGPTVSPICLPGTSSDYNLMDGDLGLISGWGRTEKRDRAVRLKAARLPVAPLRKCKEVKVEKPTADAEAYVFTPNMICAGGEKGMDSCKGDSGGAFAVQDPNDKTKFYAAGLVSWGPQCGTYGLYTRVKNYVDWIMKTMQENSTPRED
# CatG inh: cathepsin G (human) inhibition. inhibition, % at 5 µM (by protocol). P08311. 62,000 tested, 0.2% active. purified enzyme, AMC-tetrapeptide fluorescence, pooled mixtures;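 active means inhibition above 20% in each of the two mixture wells holding the compound; inactive means inhibition of 20% or less in either well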;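 further: 0% = enzyme control without mixture and 100% = blank lacking enzyme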
# FXIa mix inh: inhibitors of human coagulation factor XIa, pooled mixtures. P03951. purified FXIa, fluorogenic substrate. inhibition, % at 5 µM. 62,000 tested, 0.19% active;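 further: each value is inhibition by a whole ten-compound pool holding the compound; 0% = enzyme with no mixture and 100% = wells lacking enzyme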
# FXIIa inh mix: blocks human factor XIIa in pooled compound mixtures. P00748. purified FXIIa, fluorogenic substrate. inhibition, % at 5 µM. 62,000 tested, 0.2% active. AID 684;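 further: 0% = enzyme without compound and 100% = no enzyme blank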
# WNV protease inh: blocks West Nile virus NS2B-NS3 protease activity | P06935 | WNV NS2B-NS3 protease, fluorogenic substrate Ex360/Em465; hits give low values | z-score (concentration not given with the values) | 65,000 tested, 0.18% active | AID 577; in the data active means z-score below about -3
# The depositor's hits bear a star. Unless noted, no stated cut-off is given here; in the data, active means inhibition above about 20% (passing the limit was not always enough); inactive means the rest.
SMILES,C1s block,CatG inh,FXIa mix inh,FXIIa inh mix,WNV protease inh
O=C(NCc1ccc(F)cc1)C1CC(=O)N(CCc2ccccc2)C1 (stereo not drawn),2.9,2.6,-0.8,-0.6,-1.05
CCOC(=O)Cn1c(=O)oc2cc(S(=O)(=O)Nc3ccc(N(CC)CC)cc3C)ccc21,6.9,4.4,2.9,14.1,0.17
CC[C@@H](C)[C@H](NC(=O)OC(C)(C)C)c1nnc(S(=O)(=O)Cc2cc(C)ccc2C)o1,4.2,26.8*,18.1,1.8,0.11
COc1cccc(NC(=O)CCP(C)(=O)O)c1,62.7*,10.6,5.6,-14.4,0.13
COC(=O)c1sc(N2C(=O)C(O)=C(C(=O)c3ccc(C)o3)C2c2ccc(F)cc2)nc1C (stereo not drawn),19.6,58.8*,39.8*,4.3,-0.88
COc1cc(NC(=O)c2cccs2)c(OC)cc1NC(=O)CCn1nnc2ccccc21,21.0*,15.2,9.8,-1.1,-0.15
COC(=O)c1ccc(C2C(C(=O)OCC(C)C)=C(C)N=C3SCCC(=O)N32)cc1 (stereo not drawn),1.8,-2.1,29.2*,8.7,-0.18
CCCCn1nnnc1SCC(=O)Nc1ccc2c(c1)OCO2,-12.6,-0.8,-2.8,1.9,2.05
COc1cc2nc(-c3cccs3)oc(=O)c2cc1OC,11.4,22.5*,7.2,3.7,-0.74
COc1ccccc1-c1cc(C(F)(F)F)nc(N2CCN(c3ccccc3)CC2)n1,10.9,2.5,9.6,6.4,-0.1
COc1ccc(-c2nnc(-c3cccs3)o2)cc1OC,-12.2,-13.4,-0.5,11.0,0.18
CCOC(=O)N1CCN(C(=O)CC(=O)Nc2ccc3nc4n(c(=O)c3c2)CCCCC4)CC1,-10.5,0.6,8.3,47.1*,0.83
CCCCn1c(-c2cc(Cl)ccc2OC)n[nH]c1=S,42.9*,9.9,7.5,3.0,1.34
COc1ccc(C)cc1-n1nnnc1SCc1cc(=O)n2cc(C)ccc2n1,9.4,11.3,2.8,2.4,-0.99
CCn1c(-c2ccc(OC)c(OC)c2)n[nH]c1=S,5.0,-1.1,9.4,-15.3,0.06
Cn1cc(C(=O)NCN2CCCCC2)c2ccccc21,11.3,15.2,2.5,0.3,-6.57*
O=C(c1noc2c1CCc1ccccc1-2)N1CCc2ccccc2C1,0.5,30.5*,4.2,-12.8,0.1
COC(=O)c1ccc(OC(=O)C2CC(=O)N(c3ccc(C)cc3C)C2)cc1 (stereo not drawn),-1.9,40.1,31.2*,-4.0,-0.42
O=C(c1noc2c1CCc1ccccc1-2)N1CCCc2ccccc21,-32.1,39.2*,8.6,-19.9,-0.42
CCOC(=O)c1[nH]c2ccccc2c1NC(=O)COC,-17.0,3.7,1.1,7.2,1.66
CCOC(=O)Nc1ccc2c(c1)Sc1ccccc1N2C(=O)CCN1CCOCC1,-58.2,-3.2,-2.1,2.9,-0.75
COc1cccc(NC(=O)CSc2nc3c(c(=O)n2C)SC(C)C3)c1 (stereo not drawn),-7.3,5.9,4.2,7.5,-0.1
CCNc1nc(N)nc(Oc2ccc(OCCOc3ccc(Cl)cc3Cl)nn2)n1,-0.2,6.0,1.5,1.8,-0.62
CCOC(=O)c1[nH]c2ccccc2c1NC(=O)CC,1.5,-0.7,8.5,12.0,-3.98*
O=C(c1ccco1)N1CCN=C1SCc1c(F)cccc1Cl,-96.7,0.9,29.5*,11.2,1.02
SMILES,C1s block,CatG inh,FXIa mix inh,FXIIa inh mix,WNV protease inh
Fc1ccc(-c2cc(C(F)(F)F)nc(N3CCCCC3)n2)cc1,0.5,-1.6,0.9,21.5*,-0.64
COc1ccc(S(=O)(=O)n2nc(-c3cc(OC)c(OC)c(OC)c3)cc2N)cc1OC,5.2,1.2,5.6,21.4*,-1.09
CC12CCC(C(=O)NCC3CCCO3)(OC1=O)C2(C)C (stereo not drawn),44.9,42.6,42.4*,4.3,-0.82
O=S(=O)(Nc1ccccc1F)c1ccc2nsnc2c1,3.9,-0.1,2.1,20.9*,2.68
O=C(CCc1ccccc1)Nc1nc2n(n1)C(c1ccc(Cl)cc1)CC(=O)N2 (stereo not drawn),-10.2,3.4,3.2,-11.7,-3.35*
COc1cccc(CNC(=O)C2CCN(S(=O)(=O)c3ccc(F)cc3)CC2)c1,5.9,9.5,5.4,3.4,-0.39
Cc1ccc(S(=O)(=O)C2(C(=O)N3CCCCC3C)CC2)cc1 (stereo not drawn),7.0,-3.6,4.5,9.2,0.26
CCn1c(O)c(C=NCCN2CCOCC2)sc1=S,-8.7,0.3,7.3,0.9,-4.55*
Clc1ccc(SCCn2ccnc2)cc1,18.8,12.3,15.5,2.5,0.38
O=C(COc1ccc(Cl)cc1)OCC(=O)N1CCCCCC1,-0.1,-1.6,27.0*,0.0,0.59
CCN(CC)c1ccc(NC(=O)CN2C(=O)CSc3ncccc32)c(C)c1,11.8,28.5,22.9*,0.3,-1.26
CC(C)(C)OC(=O)N[C@@H](Cc1ccccc1)c1nnc(S(=O)(=O)Cc2cccc(F)c2)o1,-7.2,62.9*,6.2,16.5,-0.03
O=C(c1noc2c1CCc1ccccc1-2)N1CCOCC1,-11.6,36.5*,3.5,10.3,1.65
CCN(CC)CCNC(=O)c1ccc(N)cc1,0.3,-17.3,4.8,-8.0,-3.18*
CN(C)/C=C1\C(=O)c2ccc(N(C)C)nc2CC1c1ccccc1 (stereo not drawn),4.9,6.8,9.0,-11.1,0.09
CCCNC(=O)c1nc2ncc(Br)cn2n1,-33.1,3.2,3.3,-15.0,0.58
COc1ccc(-c2cc(N)n(S(=O)(=O)c3c(F)c(F)c(F)c(F)c3F)n2)cc1OC,-26.5,-0.7,7.4,4.9,-1.09
CC1CCN(c2nc(-c3ccco3)c3c(c2C#N)CC(C)(C)OC3)CC1,-35.0,-10.1,2.3,12.9,-1.11
COc1ccc(NC(=O)C2CC(=O)N(c3cc(C)ccc3C)C2)cc1 (stereo not drawn),-5.8,47.9,66.9*,1.9,1.06
O=C(c1ccco1)N1CCN(S(=O)(=O)c2ccc(S(=O)(=O)NC3CCCCC3)cc2)CC1,71.4*,9.4,1.9,9.3,0.42
O=C(NCC(c1cccnc1)N1CCN(c2ccc(F)cc2)CC1)c1cccc(Cl)c1 (stereo not drawn),4.2,0.4,6.4,62.0*,0.31
COc1ccc(N2CCN(C(=O)CC3NC4CCCCC4NC3=O)CC2)cc1 (stereo not drawn),-0.8,1.7,2.5,-6.9,-0.36
Cc1cccc(N2CCN(C(=O)C3CCCN(S(=O)(=O)c4cccc5cccnc45)C3)CC2)c1C (stereo not drawn),-38.0,-6.0,4.0,-2.8,-0.54
CCn1cc(C2=NOC(C(=O)Nc3c(C)nn(Cc4ccc(F)cc4)c3C)C2)c(C)n1 (stereo not drawn),16.5,13.2,21.5*,2.9,-0.11
O=c1[nH]c(-c2ccncc2)nc2ccccc12,-5.9,-1.9,2.3,7.1,-0.23
COCCn1c(=S)[nH]c2ncccc2c1=O,-8.6,50.5,37.6*,8.0,1.08
Cc1cc(NC(=O)c2oc3ccccc3c2C)ccc1-n1cnnn1,-10.8,-13.6,4.4,2.0,-5.5*
CCCCNC(=O)c1nc2ncc(Br)cn2n1,1.3,3.7,25.3*,3.2,0.42
